Consider six molecules from PubChem BioAssay (EPA / NIEHS).

Calls of active or inactive are those of the source. Rule for the calls: active = hit-call score of the fitted dose curve at least 0.9, where 1 is the maximum; inactive = score below 0.9.

A short description of experiment [1]: ATG_GRE_CIS: Attagene CIS-FACTORIAL HepG2 Assay for human Glucocorticoid Response Elements (GRE) (AID 2282947). Particulars: HepG2 GRE cis-reporter, Attagene multiplex mRNA; actives raise or lower the signal. The gist of the method:
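Endogenous transcription factor activity is read through cis-element reporter constructs transiently transfected into HepG2 cells. After 24 h treatment, labelled RT-PCR products are resolved by capillary electrophoresis; DMSO sets baseline for bidirectional curve fitting.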

A short description of experiment [2]: ATG_ISRE_CIS: Attagene CIS-FACTORIAL HepG2 Assay for human Interferon Regulatory Factor 1 (IRF1) binding to an Interferon-Stimulated Response Element (ISRE) (AID 2282948). As to conditions: HepG2 ISRE cis-reporter (Attagene), mRNA transcription readout; actives raise or lower the signal. The gist of the method: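 Transiently transfected HepG2 cells carrying cis-element reporter units, dosed 24 hours. Reporter mRNA quantified by RT-PCR, fluorescent primer extension, HpaI digestion and capillary electrophoresis. Bidirectional fitting relative to DMSO.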

Experiment [3] is described as follows: ATG_M_32_CIS: Attagene CIS-FACTORIAL HepG2 Assay for M32 Transcription Factor (Internal Marker) (AID 2282949).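 Note: background control marker of the multiplexed CIS panel rather than a real target.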 As to conditions: HepG2 Attagene cis-factorial M32 reporter, mRNA; actives raise or lower the signal. The gist of the method:
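Internal background marker read-out: RT-PCR/capillary electrophoresis fluorescence of reporter transcripts from transiently transfected HepG2 cells after 24 h chemical exposure. Activity fitted bidirectionally relative to DMSO negative control.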

A short description of experiment [4]: ATG_M_06_CIS: Attagene CIS-FACTORIAL HepG2 Assay for M06 Transcription Factor (Internal Marker) (AID 2282950). Particulars: HepG2 Attagene CIS-FACTORIAL M06 internal marker reporter; actives raise or lower the signal. The gist of the method:
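Steps: transfect HepG2 with multiplexed cis-element reporter constructs; dose chemical 24 h; extract RNA with DNase treatment; reverse-transcribe, PCR-amplify, 6-FAM label, HpaI digest; separate fragments by capillary electrophoresis. Activity fitted both directions versus DMSO.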

Experiment [5] concerns the target Hepatocyte nuclear factor 6 (Homo sapiens) (UniProt Q9UBC0). Description: ATG_HNF6_CIS: Attagene CIS-FACTORIAL HepG2 Assay for human Hepatocyte Nuclear Factor 6 (HNF6) (AID 2282952). As to conditions: HepG2 Attagene cis-factorial HNF6 reporter transcription; actives raise or lower the signal. The gist of the method: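 Transiently transfected HepG2 cells expressing cis-regulated reporter transcription units were exposed to chemical for 24 h in a 24-well format. Reporter transcript abundance was determined by fluorescence capillary electrophoresis.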

Experiment [6] has as its target Heat shock factor protein 1 (Homo sapiens) (UniProt Q00613). Description: ATG_HSE_CIS: Attagene CIS-FACTORIAL HepG2 Assay for human Heat Shock Transcription Factor 1 (HSE) (AID 2282953). Particulars: HepG2 HSE cis-reporter, Attagene RNA transcription; actives raise or lower the signal. The gist of the method:
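Cells were transfected with cis-element-driven reporter constructs, dosed for 24 h, then total RNA was reverse-transcribed and reporter cDNA amplified, FAM-labelled and digested with HpaI. Fragments were resolved by capillary electrophoresis; gain or loss was fitted against DMSO.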

A short description of experiment [7]: ATG_MRE_CIS: Attagene CIS-FACTORIAL HepG2 Assay for human Metal Responsive Element (MRE) (AID 2282954). As to conditions: HepG2 MRE cis-reporter transcription, Attagene multiplex; actives raise or lower the signal. The gist of the method: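 Fluorescent reporter fragments separated by capillary electrophoresis give mRNA induction for the MRE unit after 24 h treatment of transfected HepG2 cells. Endogenous transcription-factor activity is read; DMSO serves as negative control and baseline.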

Experiment [8] can be described thus: ATG_PBREM_CIS: Attagene CIS-FACTORIAL HepG2 Assay for human Phenobarbital-responsive Enhancer Module (PBREM) (AID 2282955). Particulars: HepG2 PBREM cis-reporter, Attagene multiplexed transcription; actives raise or lower the signal. The gist of the method:
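Multiplexed cis-reporter readout in human hepatoma HepG2 cells; PBREM-regulated transcript quantified after 24 h exposure by fluorescent RT-PCR fragment analysis. Signal changes up or down fitted relative to DMSO.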

Experiment [9] concerns the target Paired box protein Pax-6 (Homo sapiens) (UniProt P26367). Kind of experiment: ATG_Pax6_CIS: Attagene CIS-FACTORIAL HepG2 Assay for human Paired Box 6 (PAX6) (AID 2282956). As to conditions: HepG2 CIS-FACTORIAL PAX6 reporter transcription, RNA readout; actives raise or lower the signal. The gist of the method: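 HepG2 cells transiently transfected with cis-promoter-driven multiplexed reporter units sensing endogenous transcription factor activity; 24 h chemical exposure. Reporter mRNA quantified by RT-PCR, 6-FAM labelling, HpaI digestion and capillary electrophoresis; bidirectional fit versus DMSO baseline.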

Experiment [10] in a line: ATG_PXRE_CIS: Attagene CIS-FACTORIAL HepG2 Assay for human Pregnane X Receptor Element (PXRE) (AID 2282957). As to conditions: HepG2 Attagene CIS-FACTORIAL PXRE reporter, mRNA; actives raise or lower the signal. The gist of the method:
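Cis-element reporter mRNA in human hepatoma HepG2 cells is measured 24 h post-dosing by RT-PCR, primer-extension labeling and capillary electrophoresis; gain or loss of signal is fitted relative to DMSO.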

The nature of experiment [11]: ATG_PPRE_CIS: Attagene CIS-FACTORIAL HepG2 Assay for human Peroxisome Proliferator-activated Response Element (PPRE) (AID 2282958). Particulars: HepG2 PPRE cis-element reporter, Attagene transcription factor profiling; actives raise or lower the signal. The gist of the method: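 DMSO served as negative control and baseline for bidirectional curve fitting. Signal came from PPRE-regulated reporter mRNA in HepG2 cells, measured 24 h post-dosing by RT-PCR, 6-FAM primer extension and capillary electrophoresis.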

The nature of experiment [12]: ATG_RORE_CIS: Attagene CIS-FACTORIAL HepG2 Assay for human RAR-related Orphan Receptor Element (RORE) (AID 2282959). Particulars: HepG2 Attagene cis-factorial RORE reporter, mRNA; actives raise or lower the signal. The gist of the method: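 Transfect HepG2 with MRTUs; treat 24 h; extract RNA; RT with oligo(dT); PCR with reporter-specific primers; 6-FAM primer extension; HpaI digest 2 h at 37 C; capillary electrophoresis. Fit vs DMSO, bidirectional.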

The nature of experiment [13]: ATG_Sox_CIS: Attagene CIS-FACTORIAL HepG2 Assay for human SRY-box transcription factor (SOX) (AID 2282960). Particulars: HepG2 Attagene cis-factorial SOX reporter, mRNA; actives raise or lower the signal. The gist of the method:
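Fluorescence-labelled cDNA fragments from reporter transcripts, sized by CE, give the signal. Cells: HepG2, transiently transfected with cis-regulated reporter units. Exposure 24 h; DMSO negative control; bidirectional curve fitting.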

A short description of experiment [14]: ATG_SREBP_CIS: Attagene CIS-FACTORIAL HepG2 Assay for human Sterol Regulatory Element Binding (SREBP) (AID 2282962). As to conditions: HepG2 Attagene cis-factorial SREBP reporter, mRNA; actives raise or lower the signal. The gist of the method:
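HepG2 cells transiently transfected with multiplexed cis-promoter reporter units sensing endogenous transcription factors; reporter mRNA measured 24 h after dosing by RT-PCR, 6-FAM labeling, HpaI digestion and capillary electrophoresis. Bidirectional fit versus DMSO.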

For experiment [15], the target named is Signal transducer and activator of transcription 3 (Homo sapiens) (UniProt P40763). Kind of experiment: ATG_STAT3_CIS: Attagene CIS-FACTORIAL HepG2 Assay for human Signal Transducer and Activator of Transcription 3 (STAT3) (AID 2282963). As to conditions: HepG2, Attagene cis-factorial STAT3 reporter transcription; actives raise or lower the signal. The gist of the method:
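Values derive from bidirectional fits relative to DMSO of reporter mRNA levels, measured by RT-PCR with capillary electrophoresis, in HepG2 cells carrying transiently transfected cis-regulated reporter units and exposed 24 h.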

Experiment [16] can be described thus: ATG_TCF_b_cat_CIS: Attagene CIS-FACTORIAL HepG2 Assay for human T-Cell-Factor with beta-catenin (TCF/b-cat) (AID 2282965). As to conditions: HepG2 TCF/beta-catenin cis-reporter transcription, actives raise or lower the signal. The gist of the method:
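HepG2, transient MRTU transfection, cis-element-driven reporters (endogenous TFs). 24 h compound exposure. Readout: reporter mRNA by RT-PCR + 6-FAM primer extension, HpaI digest, capillary electrophoresis. Gain/loss fit vs DMSO baseline.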

Experiment [17] concerns the target Transcription factor Sp1 (Homo sapiens) (UniProt P08047). Description: ATG_Sp1_CIS: Attagene CIS-FACTORIAL HepG2 Assay for human Specificity Protein 1 (Sp1) (AID 2282961). Particulars: HepG2 Sp1 cis-reporter transcription, actives raise or lower the signal. The gist of the method: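 Chemicals are dosed onto HepG2 cells transfected with multiple cis-promoter reporter constructs, and after 24 h reporter RNA is reverse-transcribed, PCR-amplified and resolved by capillary electrophoresis for fluorescence quantitation; activity is scored up or down against DMSO.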

Experiment [18] is described as follows: ATG_TA_CIS: Attagene CIS-FACTORIAL HepG2 Assay for human TA Basal Promoter (AID 2282964). As to conditions: HepG2 Attagene CIS-factorial TA basal promoter reporter; actives raise or lower the signal. The gist of the method:
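Steps: transfect HepG2 with MRTUs; dose 24 h; isolate RNA, DNase-treat, reverse-transcribe; PCR and FAM-label reporter cDNA; digest with HpaI 2h at 37 C; run capillary electrophoresis. Activity fitted both directions against DMSO.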

The target in experiment [19] is Hypoxia-inducible factor 1-alpha (Homo sapiens) (UniProt Q16665). Description: ATG_HIF1a_CIS: Attagene CIS-FACTORIAL HepG2 Assay for human Hypoxia Inducible Factor 1 (HIF1A) (AID 2282951). Particulars: HepG2 Attagene cis-factorial HIF1a reporter transcription; actives raise or lower the signal. The gist of the method: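 Cis-element reporter constructs were transiently transfected into HepG2 cells, which were treated for 24 h; reporter RNA was reverse-transcribed, amplified, labelled and resolved by capillary electrophoresis.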
Chain of Hypoxia-inducible factor 1-alpha (Homo sapiens) (Q16665 whole entry, looked up): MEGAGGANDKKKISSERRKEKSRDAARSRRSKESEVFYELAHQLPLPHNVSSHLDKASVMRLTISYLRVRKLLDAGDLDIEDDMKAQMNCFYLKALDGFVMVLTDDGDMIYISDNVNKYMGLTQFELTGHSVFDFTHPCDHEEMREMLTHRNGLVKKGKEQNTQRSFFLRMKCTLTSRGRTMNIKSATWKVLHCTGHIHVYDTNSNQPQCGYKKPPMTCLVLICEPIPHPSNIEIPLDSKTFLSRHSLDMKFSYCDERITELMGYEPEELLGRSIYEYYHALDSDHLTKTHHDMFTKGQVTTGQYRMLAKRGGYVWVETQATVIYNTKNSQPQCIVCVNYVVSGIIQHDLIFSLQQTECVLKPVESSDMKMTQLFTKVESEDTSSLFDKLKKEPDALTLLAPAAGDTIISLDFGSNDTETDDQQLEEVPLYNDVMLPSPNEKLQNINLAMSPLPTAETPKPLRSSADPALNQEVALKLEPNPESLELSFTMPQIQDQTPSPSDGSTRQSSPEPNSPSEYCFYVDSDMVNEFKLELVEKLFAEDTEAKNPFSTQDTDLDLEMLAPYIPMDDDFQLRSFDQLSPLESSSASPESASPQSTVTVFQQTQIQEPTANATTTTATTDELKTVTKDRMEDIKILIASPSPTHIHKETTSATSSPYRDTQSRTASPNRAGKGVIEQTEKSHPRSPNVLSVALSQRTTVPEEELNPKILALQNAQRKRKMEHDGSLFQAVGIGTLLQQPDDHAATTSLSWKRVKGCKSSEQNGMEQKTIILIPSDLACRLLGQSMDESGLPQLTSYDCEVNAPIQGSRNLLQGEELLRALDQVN

Chain of Hepatocyte nuclear factor 6 (Homo sapiens) (Q9UBC0 whole entry, looked up): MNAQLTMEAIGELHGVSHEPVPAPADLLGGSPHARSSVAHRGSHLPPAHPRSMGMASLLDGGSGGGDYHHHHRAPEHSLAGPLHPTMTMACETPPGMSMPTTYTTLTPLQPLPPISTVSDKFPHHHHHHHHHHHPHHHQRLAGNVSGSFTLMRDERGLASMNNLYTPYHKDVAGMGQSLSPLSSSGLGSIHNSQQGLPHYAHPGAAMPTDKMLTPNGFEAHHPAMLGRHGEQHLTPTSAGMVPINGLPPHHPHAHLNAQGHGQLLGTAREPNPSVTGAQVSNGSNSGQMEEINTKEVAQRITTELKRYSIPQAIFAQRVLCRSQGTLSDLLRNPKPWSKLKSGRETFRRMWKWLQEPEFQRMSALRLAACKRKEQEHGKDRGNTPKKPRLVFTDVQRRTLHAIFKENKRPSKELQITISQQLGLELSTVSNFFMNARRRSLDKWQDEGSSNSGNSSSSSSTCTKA
Chain of Heat shock factor protein 1 (Homo sapiens) (Q00613 whole entry, looked up, the tested form may be a part): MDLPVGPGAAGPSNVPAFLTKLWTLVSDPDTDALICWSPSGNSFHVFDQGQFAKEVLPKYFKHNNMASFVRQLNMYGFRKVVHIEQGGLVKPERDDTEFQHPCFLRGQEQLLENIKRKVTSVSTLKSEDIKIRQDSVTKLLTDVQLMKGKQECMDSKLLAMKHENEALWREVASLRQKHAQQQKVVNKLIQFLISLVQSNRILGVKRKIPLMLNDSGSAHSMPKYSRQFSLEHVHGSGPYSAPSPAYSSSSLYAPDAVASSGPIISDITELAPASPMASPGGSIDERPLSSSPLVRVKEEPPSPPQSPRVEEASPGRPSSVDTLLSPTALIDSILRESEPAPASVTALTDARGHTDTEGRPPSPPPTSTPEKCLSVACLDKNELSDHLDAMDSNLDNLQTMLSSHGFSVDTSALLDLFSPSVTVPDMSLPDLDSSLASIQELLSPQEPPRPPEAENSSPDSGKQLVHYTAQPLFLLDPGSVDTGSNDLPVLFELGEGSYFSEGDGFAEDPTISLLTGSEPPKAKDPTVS
Chain of Signal transducer and activator of transcription 3 (Homo sapiens) (P40763 whole entry, looked up): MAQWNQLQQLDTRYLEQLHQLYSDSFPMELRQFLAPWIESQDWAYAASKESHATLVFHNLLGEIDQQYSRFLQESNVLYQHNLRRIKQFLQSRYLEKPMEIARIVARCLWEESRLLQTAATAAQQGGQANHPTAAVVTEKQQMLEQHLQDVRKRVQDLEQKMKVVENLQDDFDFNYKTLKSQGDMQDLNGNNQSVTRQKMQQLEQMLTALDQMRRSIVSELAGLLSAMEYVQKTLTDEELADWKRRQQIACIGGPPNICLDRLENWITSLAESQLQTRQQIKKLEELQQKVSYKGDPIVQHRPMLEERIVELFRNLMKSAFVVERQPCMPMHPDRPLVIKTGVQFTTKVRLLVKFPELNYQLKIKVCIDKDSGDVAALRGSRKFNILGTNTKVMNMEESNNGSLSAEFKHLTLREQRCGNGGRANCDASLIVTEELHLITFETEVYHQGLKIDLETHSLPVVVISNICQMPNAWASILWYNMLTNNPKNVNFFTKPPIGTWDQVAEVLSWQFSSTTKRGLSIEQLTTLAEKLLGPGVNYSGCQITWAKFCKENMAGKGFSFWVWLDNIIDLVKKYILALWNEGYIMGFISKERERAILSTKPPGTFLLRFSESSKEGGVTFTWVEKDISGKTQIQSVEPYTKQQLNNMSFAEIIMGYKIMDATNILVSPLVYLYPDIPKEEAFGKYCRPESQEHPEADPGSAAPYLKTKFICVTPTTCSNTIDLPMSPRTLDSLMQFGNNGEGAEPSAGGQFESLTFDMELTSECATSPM
Chain of Transcription factor Sp1 (Homo sapiens) (P08047 whole entry, looked up): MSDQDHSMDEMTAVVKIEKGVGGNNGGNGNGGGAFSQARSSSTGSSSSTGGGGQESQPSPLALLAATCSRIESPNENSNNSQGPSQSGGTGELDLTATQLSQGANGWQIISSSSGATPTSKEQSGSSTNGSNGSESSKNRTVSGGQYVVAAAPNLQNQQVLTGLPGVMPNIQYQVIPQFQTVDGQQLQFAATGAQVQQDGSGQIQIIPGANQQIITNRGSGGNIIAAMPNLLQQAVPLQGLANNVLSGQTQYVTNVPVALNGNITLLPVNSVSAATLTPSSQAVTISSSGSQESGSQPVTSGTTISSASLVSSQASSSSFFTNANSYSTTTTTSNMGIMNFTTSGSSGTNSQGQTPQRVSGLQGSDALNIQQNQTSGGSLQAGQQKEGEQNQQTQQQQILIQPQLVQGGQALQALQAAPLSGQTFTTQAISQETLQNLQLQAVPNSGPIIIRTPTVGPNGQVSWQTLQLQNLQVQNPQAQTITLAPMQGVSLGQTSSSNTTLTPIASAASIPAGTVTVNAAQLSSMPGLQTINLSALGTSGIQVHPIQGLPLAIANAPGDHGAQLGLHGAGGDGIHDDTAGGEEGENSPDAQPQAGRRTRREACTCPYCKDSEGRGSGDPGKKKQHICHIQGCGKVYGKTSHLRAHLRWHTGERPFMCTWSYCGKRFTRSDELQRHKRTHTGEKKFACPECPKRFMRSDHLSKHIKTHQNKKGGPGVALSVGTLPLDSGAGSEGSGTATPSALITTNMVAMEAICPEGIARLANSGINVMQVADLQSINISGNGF
Chain of Paired box protein Pax-6 (Homo sapiens) (P26367 whole entry, looked up): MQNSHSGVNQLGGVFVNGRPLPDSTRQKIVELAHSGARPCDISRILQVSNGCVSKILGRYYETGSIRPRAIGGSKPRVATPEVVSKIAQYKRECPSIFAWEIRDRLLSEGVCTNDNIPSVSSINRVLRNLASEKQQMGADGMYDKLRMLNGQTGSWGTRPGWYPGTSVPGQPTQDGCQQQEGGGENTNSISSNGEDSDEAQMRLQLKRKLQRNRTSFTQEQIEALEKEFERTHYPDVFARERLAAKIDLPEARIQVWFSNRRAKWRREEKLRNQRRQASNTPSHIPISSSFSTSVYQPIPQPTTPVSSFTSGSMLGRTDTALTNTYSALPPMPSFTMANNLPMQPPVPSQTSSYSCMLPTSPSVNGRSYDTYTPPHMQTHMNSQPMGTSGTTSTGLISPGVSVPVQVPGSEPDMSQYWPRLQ

The AC50 is the midpoint of the concentration-response curve, whichever way the signal moves. Take `CC(=O)OCCC1CCCCC1`: the outcome in experiment [1], in experiment [2], in experiment [3], in experiment [4], in [5] and in experiment [6] was inactive. Also, the result in experiment [7], in experiment [8], in experiment [9], in experiment [11], in [12] and in experiment [13] was inactive. Also, the molecule was classed as inactive in [14], in experiment [15] and in experiment [16]. In experiment [10], the AC50 is 31.8 µM (active).
Turning to `COCc1c(C(C)C)nc(C(C)C)c(/C=C/[C@@H](O)C[C@@H](O)CC(=O)O)c1-c1ccc(F)cc1`, the molecule was called inactive in experiment [1], in experiment [2], in [3], in experiment [5], in experiment [6] and in experiment [8]. For the same molecule, the molecule was called inactive in experiment [9], in [13], in experiment [17], in [14], in experiment [15] and in experiment [18]. In experiment [16], the molecule was called inactive. The AC50 in experiment [7] was 12.4 µM (active); in [10], 2.12 µM (active); in experiment [11], 1.67 µM (active).
Consider `CCC(CC)C(=O)O`, for which the outcome in experiment [1], in experiment [2], in experiment [3], in [19], in [5] and in experiment [6] was inactive. For the same molecule, the outcome in [7], in experiment [8], in experiment [9], in [11], in experiment [12] and in [13] was inactive. Moreover, the molecule was called inactive in experiment [14], in experiment [15], in experiment [18] and in [16].
For the molecule `CC1(C)[C@H]2CC[C@]1(C)C(=O)C2`, the result in experiment [1], in experiment [2], in [3], in experiment [19], in experiment [5] and in experiment [6] was inactive. Further, the call in experiment [7], in experiment [8], in experiment [9], in [10], in experiment [13] and in [17] was inactive. The molecule was classed as inactive in experiment [14], in experiment [15], in [18] and in experiment [16].
As for `Cn1c([N+](=O)[O-])cnc1COC(N)=O`, the outcome in [1], in experiment [2], in [3], in experiment [5], in [6] and in experiment [7] was inactive. In addition, the outcome in experiment [8], in experiment [9], in experiment [10], in experiment [11], in experiment [12] and in [13] was inactive. The outcome in experiment [17], in experiment [14], in experiment [18] and in [16] was inactive.
`CCCc1ccc(OC)cc1`: the result in experiment [1], in [2], in [3], in experiment [19], in [5] and in experiment [6] was inactive. The call in experiment [7], in experiment [9], in experiment [10], in [12], in experiment [13] and in [17] was inactive. Moreover, the result in experiment [15], in experiment [18] and in [16] was inactive.
